Over roughly 16,000 sequences, “rpm ratio (pull-down/input)” has its median near 0.94; the highest 2% begin near 1.7. Only a selection was taken, and the highest values are over-represented in it overall.
Target: T1, MBP-FoxP1dN (Mus musculus, UniProt P58462 326-579)
T1 sequence: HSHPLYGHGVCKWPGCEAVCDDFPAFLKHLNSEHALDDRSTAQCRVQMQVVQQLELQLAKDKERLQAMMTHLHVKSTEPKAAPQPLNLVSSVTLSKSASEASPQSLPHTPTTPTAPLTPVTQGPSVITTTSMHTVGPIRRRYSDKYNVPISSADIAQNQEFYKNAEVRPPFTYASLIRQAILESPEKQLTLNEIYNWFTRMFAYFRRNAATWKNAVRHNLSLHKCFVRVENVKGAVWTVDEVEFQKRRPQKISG
Experiment: PD-seq (MBP pull-down with sequencing); 20 mM Tris-HCl pH 7.5, 100 mM NaCl, 1.5 mM MgCl2, 0.4 uM protein, 0.1 uM dsDNA library, 30 min, room temperature, amylose pull-down; high values mean tight binding
Settings: protein: recombinant; tags: His6-MBP; chain copies: 2; dsDNA, one strand shown
Method in brief: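 Amylose resin was used to capture complexes formed during 30 min at room temperature in Tris pH 7.5 buffer with NaCl and MgCl2 between 0.4 µM His6-MBP-tagged mouse FoxP3 or FoxP1 fragment lacking the N-terminus, expressed in E. coli, and 0.1 µM Klenow-filled double-stranded degenerate DNA library. After three washes, the DNA was released with proteinase K, barcoded by PCR and sequenced on Illumina. Binding is pooled-replicate reads-per-million enrichment, pull-down over input.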

Sequence	binding signal
GATGATTGTTCTCCCAGCTGATGAATTGCATTCTTCGAGTAAACAAATTTTCCTAATCTTTCTGTTCAAGCGCCATCTAC	1.61 RPM ratio (pull-down/input)
GATGATTGTTCTCCCAGCTGATGAATTGCTTATATCGAGTAAACAAATTTTCCTAATCTTTCTGTTCAAGCGCCATCTAC	1.34 RPM ratio (pull-down/input)
GATGATTGTTCTCCCAGCTGATGAATTCAACGCGTCGAGTAAACAAATTTTCCTAATCTTTCTGTTCAAGCGCCATCTAC	0.959 RPM ratio (pull-down/input)
GATGATTGTTCTCCCAGCTGATGAATTTGTGTCATCGAGTAAACAAATTTTCCTAATCTTTCTGTTCAAGCGCCATCTAC	1.48 RPM ratio (pull-down/input)
GATGATTGTTCTCCCAGCTGATGAATTTGTTCTGTCGAGTAAACAAATTTTCCTAATCTTTCTGTTCAAGCGCCATCTAC	1.07 RPM ratio (pull-down/input)
GATGATTGTTCTCCCAGCTGATGAATTCTTTTTGTCGAGTAAACAAATTTTCCTAATCTTTCTGTTCAAGCGCCATCTAC	0.964 RPM ratio (pull-down/input)
GATGATTGTTCTCCCAGCTGATGAATTTGTGTTTTCGAGTAAACAAATTTTCCTAATCTTTCTGTTCAAGCGCCATCTAC	2.61 RPM ratio (pull-down/input)
GATGATTGTTCTCCCAGCTGATGAATTGTTTTCGTCGAGTAAACAAATTTTCCTAATCTTTCTGTTCAAGCGCCATCTAC	2.02 RPM ratio (pull-down/input)
GATGATTGTTCTCCCAGCTGATGAATTTGTTATTTCGAGTAAACAAATTTTCCTAATCTTTCTGTTCAAGCGCCATCTAC	2.17 RPM ratio (pull-down/input)
GATGATTGTTCTCCCAGCTGATGAATTGTACACATCGAGTAAACAAATTTTCCTAATCTTTCTGTTCAAGCGCCATCTAC	2.11 RPM ratio (pull-down/input)
GATGATTGTTCTCCCAGCTGATGAATTCAGAAACTCGAGTAAACAAATTTTCCTAATCTTTCTGTTCAAGCGCCATCTAC	0.844 RPM ratio (pull-down/input)
GATGATTGTTCTCCCAGCTGATGAATTAACATCGTCGAGTAAACAAATTTTCCTAATCTTTCTGTTCAAGCGCCATCTAC	0.998 RPM ratio (pull-down/input)
GATGATTGTTCTCCCAGCTGATGAATTCGCGTATTCGAGTAAACAAATTTTCCTAATCTTTCTGTTCAAGCGCCATCTAC	0.979 RPM ratio (pull-down/input)
GATGATTGTTCTCCCAGCTGATGAATTGTTTGCTTCGAGTAAACAAATTTTCCTAATCTTTCTGTTCAAGCGCCATCTAC	2.2 RPM ratio (pull-down/input)
GATGATTGTTCTCCCAGCTGATGAATTACTGTTTTCGAGTAAACAAATTTTCCTAATCTTTCTGTTCAAGCGCCATCTAC	2.6 RPM ratio (pull-down/input)
GATGATTGTTCTCCCAGCTGATGAATTATGTTAATCGAGTAAACAAATTTTCCTAATCTTTCTGTTCAAGCGCCATCTAC	1.21 RPM ratio (pull-down/input)
GATGATTGTTCTCCCAGCTGATGAATTGGTGTTATCGAGTAAACAAATTTTCCTAATCTTTCTGTTCAAGCGCCATCTAC	1.9 RPM ratio (pull-down/input)

Sequence	binding signal
GATGATTGTTCTCCCAGCTGATGAATTTCTGTGGTCGAGTAAACAAATTTTCCTAATCTTTCTGTTCAAGCGCCATCTAC	0.924 RPM ratio (pull-down/input)
GATGATTGTTCTCCCAGCTGATGAATTCGATTCTTCGAGTAAACAAATTTTCCTAATCTTTCTGTTCAAGCGCCATCTAC	0.855 RPM ratio (pull-down/input)
GATGATTGTTCTCCCAGCTGATGAATTTCTTTGCTCGAGTAAACAAATTTTCCTAATCTTTCTGTTCAAGCGCCATCTAC	0.931 RPM ratio (pull-down/input)
GATGATTGTTCTCCCAGCTGATGAATTCTCTGTATCGAGTAAACAAATTTTCCTAATCTTTCTGTTCAAGCGCCATCTAC	0.938 RPM ratio (pull-down/input)
GATGATTGTTCTCCCAGCTGATGAATTTTGCTCCTCGAGTAAACAAATTTTCCTAATCTTTCTGTTCAAGCGCCATCTAC	0.907 RPM ratio (pull-down/input)
GATGATTGTTCTCCCAGCTGATGAATTGATGCAATCGAGTAAACAAATTTTCCTAATCTTTCTGTTCAAGCGCCATCTAC	1.96 RPM ratio (pull-down/input)
GATGATTGTTCTCCCAGCTGATGAATTCAATAGATCGAGTAAACAAATTTTCCTAATCTTTCTGTTCAAGCGCCATCTAC	0.887 RPM ratio (pull-down/input)
GATGATTGTTCTCCCAGCTGATGAATTGTTGTGGTCGAGTAAACAAATTTTCCTAATCTTTCTGTTCAAGCGCCATCTAC	2.1 RPM ratio (pull-down/input)
GATGATTGTTCTCCCAGCTGATGAATTGCTTCCTTCGAGTAAACAAATTTTCCTAATCTTTCTGTTCAAGCGCCATCTAC	1.06 RPM ratio (pull-down/input)
GATGATTGTTCTCCCAGCTGATGAATTCTCGGCCTCGAGTAAACAAATTTTCCTAATCTTTCTGTTCAAGCGCCATCTAC	0.731 RPM ratio (pull-down/input)
GATGATTGTTCTCCCAGCTGATGAATTGCACTCCTCGAGTAAACAAATTTTCCTAATCTTTCTGTTCAAGCGCCATCTAC	1.15 RPM ratio (pull-down/input)
GATGATTGTTCTCCCAGCTGATGAATTGATGACTTCGAGTAAACAAATTTTCCTAATCTTTCTGTTCAAGCGCCATCTAC	0.994 RPM ratio (pull-down/input)
GATGATTGTTCTCCCAGCTGATGAATTAAACTAATCGAGTAAACAAATTTTCCTAATCTTTCTGTTCAAGCGCCATCTAC	1.09 RPM ratio (pull-down/input)
GATGATTGTTCTCCCAGCTGATGAATTATAATTCTCGAGTAAACAAATTTTCCTAATCTTTCTGTTCAAGCGCCATCTAC	0.978 RPM ratio (pull-down/input)
GATGATTGTTCTCCCAGCTGATGAATTAGCTCAGTCGAGTAAACAAATTTTCCTAATCTTTCTGTTCAAGCGCCATCTAC	0.833 RPM ratio (pull-down/input)
GATGATTGTTCTCCCAGCTGATGAATTAAAGGTTTCGAGTAAACAAATTTTCCTAATCTTTCTGTTCAAGCGCCATCTAC	0.867 RPM ratio (pull-down/input)
GATGATTGTTCTCCCAGCTGATGAATTTATCAAATCGAGTAAACAAATTTTCCTAATCTTTCTGTTCAAGCGCCATCTAC	1.28 RPM ratio (pull-down/input)
